Assay outcomes from PubChem BioAssay.
This is a sample that favours compounds with a hit; in the whole collection about 3.5% have one here.
TEAD-YAP block: TEAD-YAP interaction inhibition. HEK-TIYL cells, TEAD-Gal4/YAP UAS-luciferase luminescence. inhibition, % at 9.12 µM. 640,000 tested, 1.4% active. AID 1259422; in the data active means inhibition above about 32%;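 further: 0% = median of test compound wells and 100% = reference inhibitor wells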
FBW7 activator: human FBW7 E3 ligase activation, primary screen; normalized activity (activation), % at 26.1 µM; AID 1259310; Q969H0; AlphaScreen FBW7–phospho-cyclin E peptide binding, activator screen; 650,000 tested, 0.13% active; in the data active means normalized activity above about 1.9%;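 further: purified mutant Fbw7 with reduced substrate affinity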
GPR151 ag: activators of human GPR151. 650,000 tested, 1% active. PathHunter beta-arrestin GPR151 cells, luminescence. AID 1508602. Q8TDV0. activation, % at 11.2 µM; in the data active means activation above about 4.9%;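 further: 0% = median of compound wells and 100% = cells with positive control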
MITF inh: human MITF inhibition, primary screen; O75030; AlphaScreen MITF homodimerization, bead proximity signal; inhibition, % at 2.6 µM; 650,000 tested, 0.91% active; in the data active means inhibition above about 50%;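 further: 0% = vehicle wells with protein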
GPR151 conf act: confirmation of human GPR151 activators; shares compounds with GPR151 ag; activation, % at 11.2 µM; GPR151 PathHunter beta-arrestin cells, luminescence, 90 min; % of EA-reagent control over plate median; AID 1508609; 6,700 tested, under 10 active;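 active means mean percent activation across replicates above the confirmation screen cutoff of 4.91%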
GPR119 ag: activates human GPR119 in a GPR151 counter-screen; 6,700 tested, 0.3% active; GPR119 PathHunter beta-arrestin cells, luminescence, 90 min; 0 = compound-well median, 100 = enzyme-acceptor control; activation, % at 11.2 µM; shares compounds with GPR151 ag; AID 1508611;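 active means mean percent activation in the counterscreen above 29.09%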;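 further: counterscreen on off-target GPR119 to flag nonselective hits from the GPR151 activator screen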
Target sequence (Q8TDV5 whole entry, looked up): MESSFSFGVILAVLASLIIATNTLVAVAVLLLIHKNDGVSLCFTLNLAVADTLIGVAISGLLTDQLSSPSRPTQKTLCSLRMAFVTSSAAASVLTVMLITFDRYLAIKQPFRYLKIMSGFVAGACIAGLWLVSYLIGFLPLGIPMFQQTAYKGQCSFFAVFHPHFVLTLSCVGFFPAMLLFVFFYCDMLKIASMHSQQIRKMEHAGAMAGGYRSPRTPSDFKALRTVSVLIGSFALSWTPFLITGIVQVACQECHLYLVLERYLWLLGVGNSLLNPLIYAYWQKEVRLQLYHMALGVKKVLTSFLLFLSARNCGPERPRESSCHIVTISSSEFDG
Active calls of the source: *; / = no result given.

SMILES	TEAD-YAP block	FBW7 activator	GPR151 ag	MITF inh	GPR151 conf act	GPR119 ag
COc1ccc(F)cc1S(=O)(=O)N1CCCC(c2nnc(Cc3ccccc3)s2)C1 (stereo unspecified)	15	0	0	9	/	/
CC(=O)c1cccc(-c2nc(C)cc(NCCN3CCOCC3)n2)c1	-15	0	11*	-4	1	-1
CC(C)COC(=O)/C(=C\c1ccco1)NC(=O)c1ccccc1I	9	0	0	6	/	/
CC(=O)NNc1c(C(=O)Nc2cccc3ccccc23)cc([N+](=O)[O-])cc1[N+](=O)[O-]	3	0	1	7	/	/
COc1ccc(C(=O)NN2C(=O)c3ccccc3C2=O)cc1I	9	0	5.1*	7	0	8
Cc1ccc(CN2CCC(N(C)C(C)c3nccs3)CCC2=O)cc1 (stereo unspecified)	-4	-1	5.2*	-1	1	14
COc1ccc(OC)c(C2CC(c3ccc(C)cc3)=NN2S(C)(=O)=O)c1 (stereo unspecified)	-10	0	0	24	/	/
OC1CCN(c2cc(-c3ccccc3)nc(-c3cccnc3)n2)CC1	8	0	-1	12	/	/
FC(F)(F)c1ccc(Cl)c(NC2=NCCCCC2)c1	3	0	6.1*	11	-1	-8
Cc1ccn2cc(-c3cccc(NC(=O)c4ccccc4)c3)nc2c1	-52	0	-2	6	/	/
O=C1NC(=O)C(=Cc2ccc(OCc3ccccc3)c(C(=O)O)c2)C(=O)N1	7	-1	5.6*	11	0	-1
C[C@H](O)C(=O)N1CCC(Nc2ccc3[nH]ncc3c2)CC1	-4	0	0	4	/	/
Nc1nc(Nc2ccccc2)cc(-c2ccccc2)n1	2	0	-1	5	/	/
Cc1cccc(CSc2nnc(CNC(=O)c3ccccc3)o2)c1	8	0	1	6	/	/
COC(=O)C1=C(C)NC(=S)NC1c1ccccc1OC (stereo unspecified)	2	0	5.6*	-15	0	-4
CCC(=O)Nc1nc2c(OC)ccc(OC)c2s1	12	0	5.0*	5	-1	2
CC(=O)Nc1ccccc1NC(=O)C(C)Oc1cccc(C)c1 (stereo unspecified)	-1	0	27*	5	-1	-13
O=c1[nH]c2cccnc2[nH]c1=O	7	0	10*	20	0	-1
O=c1c(-c2ccccc2)[n+]([O-])c2ccccc2n1OCc1ccccc1[N+](=O)[O-]	8	0	6.0*	12	2	6
COc1ccc(Nc2nc(-c3c[nH]c4ccccc34)cs2)cc1	-15	0	5.4*	16	0	-3
Cc1ccc(C)n1-c1ccc(Cl)c(C(=O)O)c1	0	-1	0	1	/	/
CCOC(=O)C1CCCN(Cc2cccc3ccccc23)C1 (stereo unspecified)	-3	0	2	39	/	/
CCc1cccc(NC(=O)CN(C2=NC3CS(=O)(=O)CC3S2)c2cccc(C)c2)c1 (stereo unspecified)	7	-1	13*	0	1	-16
CCOc1nc(NCCC2=CCCCC2)nc(OCC)n1	-7	0	9.8*	-3	1	-9
COC(=O)C(C)Oc1ccc(/C=C2\Oc3cc(OC)ccc3C2=O)cc1OC (stereo unspecified)	4	0	8.8*	-4	0	10
CCOc1cc(/C=N/Nc2nnc3c(n2)[nH]c2ccc(C)cc23)ccc1O	3	0	0	-7	/	/
O=C(CCn1nc(-c2ccccc2)c2ccccc2c1=O)NCc1ccccc1	-7	0	18*	3	1	-1
Cc1ccccc1C(=O)NC(C)c1nnc2n1CCN(Cc1ccc(F)cc1)CC2 (stereo unspecified)	-1	0	6.5*	3	0	11
Cn1nnnc1SCC(=O)Nc1sc2c(c1C(N)=O)CCC2	-14	0	-1	-4	/	/
